Substitutions are numbered along the chain they refer to; changes in the protein carry UniProt numbers. In all, about 16,000 sequences were measured (“ka relative to ugcaugu”: median about 0.0091, highest 2% from about 0.032 on). This is one part of a sample in which the highest values are shown more often than they occur.
T1: RBFOX1 RRM (Homo sapiens, UniProt Q9NWB1 109-208)
T1 sequence: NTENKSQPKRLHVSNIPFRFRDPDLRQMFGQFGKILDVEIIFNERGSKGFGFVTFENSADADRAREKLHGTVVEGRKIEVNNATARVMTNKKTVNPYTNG

B1: UUUCUAU (DNA:RNA)
RNA: GGGAGACCGGAAUUCAGAUUGUCCUUUCUAUUUAAAUCCCGUCGUAGCCACCA
DNA 1: CAATCTGAATTCCGGTCTCCC
DNA 2: TGGTGGCTACGACGGGATT
B2: UGCAUCU (DNA:RNA)
RNA: B1 RNA with U26G, U27C, C28A, A30C
DNA 1: CAATCTGAATTCCGGTCTCCC
DNA 2: TGGTGGCTACGACGGGATT
B3: AUCCGAU (DNA:RNA)
RNA: B1 RNA with U25A, U27C, U29G
DNA 1: CAATCTGAATTCCGGTCTCCC
DNA 2: TGGTGGCTACGACGGGATT
B4: ACAACUC (DNA:RNA)
RNA: GGGAGACCGGAAUUCAGAUUGUCCACAACUCUUAAAUCCCGUCGUAGCCACCA
DNA 1: CAATCTGAATTCCGGTCTCCC
DNA 2: TGGTGGCTACGACGGGATT
B5: GCCAUCC (DNA:RNA)
RNA: B4 RNA with A25G, A27C, C29U, U30C
DNA 1: CAATCTGAATTCCGGTCTCCC
DNA 2: TGGTGGCTACGACGGGATT
B6: CGCUAUU (DNA:RNA)
RNA: B4 RNA with A25C, C26G, A27C, A28U, C29A, C31U
DNA 1: CAATCTGAATTCCGGTCTCCC
DNA 2: TGGTGGCTACGACGGGATT
B7: UAGAUGA (DNA:RNA)
RNA: B1 RNA with U26A, U27G, C28A, A30G, U31A
DNA 1: CAATCTGAATTCCGGTCTCCC
DNA 2: TGGTGGCTACGACGGGATT
B8: CUGGUUC (DNA:RNA)
RNA: B4 RNA with A25C, C26U, A27G, A28G, C29U
DNA 1: CAATCTGAATTCCGGTCTCCC
DNA 2: TGGTGGCTACGACGGGATT
B9: UGGGUUC (DNA:RNA)
RNA: B4 RNA with A25U, C26G, A27G, A28G, C29U
DNA 1: CAATCTGAATTCCGGTCTCCC
DNA 2: TGGTGGCTACGACGGGATT
B10: UGGUUCU (DNA:RNA)
RNA: B1 RNA with U26G, U27G, C28U, A30C
DNA 1: CAATCTGAATTCCGGTCTCCC
DNA 2: TGGTGGCTACGACGGGATT
B11: UGCUGGG (DNA:RNA)
RNA: B1 RNA with U26G, U27C, C28U, U29G, A30G, U31G
DNA 1: CAATCTGAATTCCGGTCTCCC
DNA 2: TGGTGGCTACGACGGGATT
B12: UCCUGGG (DNA:RNA)
RNA: B4 RNA with A25U, A27C, A28U, C29G, U30G, C31G
DNA 1: CAATCTGAATTCCGGTCTCCC
DNA 2: TGGTGGCTACGACGGGATT
B13: CCCCUGG (DNA:RNA)
RNA: B1 RNA with U25C, U26C, U27C, A30G, U31G
DNA 1: CAATCTGAATTCCGGTCTCCC
DNA 2: TGGTGGCTACGACGGGATT
B14: UGGGGGG (DNA:RNA)
RNA: B1 RNA with U26G, U27G, C28G, U29G, A30G, U31G
DNA 1: CAATCTGAATTCCGGTCTCCC
DNA 2: TGGTGGCTACGACGGGATT
B15: UGGGUUG (DNA:RNA)
RNA: B1 RNA with U26G, U27G, C28G, A30U, U31G
DNA 1: CAATCTGAATTCCGGTCTCCC
DNA 2: TGGTGGCTACGACGGGATT
B16: UGUUGGG (DNA:RNA)
RNA: B1 RNA with U26G, C28U, U29G, A30G, U31G
DNA 1: CAATCTGAATTCCGGTCTCCC
DNA 2: TGGTGGCTACGACGGGATT
B17: UGGGUUU (DNA:RNA)
RNA: B1 RNA with U26G, U27G, C28G, A30U
DNA 1: CAATCTGAATTCCGGTCTCCC
DNA 2: TGGTGGCTACGACGGGATT
B18: CUGGGUU (DNA:RNA)
RNA: B1 RNA with U25C, U27G, C28G, U29G, A30U
DNA 1: CAATCTGAATTCCGGTCTCCC
DNA 2: TGGTGGCTACGACGGGATT
B19: UGGUUUU (DNA:RNA)
RNA: B1 RNA with U26G, U27G, C28U, A30U
DNA 1: CAATCTGAATTCCGGTCTCCC
DNA 2: TGGTGGCTACGACGGGATT
B20: AAAUAAA (DNA:RNA)
RNA: B4 RNA with C26A, A28U, C29A, U30A, C31A
DNA 1: CAATCTGAATTCCGGTCTCCC
DNA 2: TGGTGGCTACGACGGGATT
B21: AAAGAGU (DNA:RNA)
RNA: B4 RNA with C26A, A28G, C29A, U30G, C31U
DNA 1: CAATCTGAATTCCGGTCTCCC
DNA 2: TGGTGGCTACGACGGGATT
B22: AGUGGCG (DNA:RNA)
RNA: B4 RNA with C26G, A27U, A28G, C29G, U30C, C31G
DNA 1: CAATCTGAATTCCGGTCTCCC
DNA 2: TGGTGGCTACGACGGGATT
B23: CUCUGUC (DNA:RNA)
RNA: B4 RNA with A25C, C26U, A27C, A28U, C29G
DNA 1: CAATCTGAATTCCGGTCTCCC
DNA 2: TGGTGGCTACGACGGGATT
B24: GUGCGCC (DNA:RNA)
RNA: B1 RNA with U25G, U27G, U29G, A30C, U31C
DNA 1: CAATCTGAATTCCGGTCTCCC
DNA 2: TGGTGGCTACGACGGGATT
B25: CUUACGG (DNA:RNA)
RNA: B4 RNA with A25C, C26U, A27U, U30G, C31G
DNA 1: CAATCTGAATTCCGGTCTCCC
DNA 2: TGGTGGCTACGACGGGATT
B26: CUGGGGU (DNA:RNA)
RNA: B1 RNA with U25C, U27G, C28G, U29G, A30G
DNA 1: CAATCTGAATTCCGGTCTCCC
DNA 2: TGGTGGCTACGACGGGATT
B27: UGGUUGC (DNA:RNA)
RNA: B1 RNA with U26G, U27G, C28U, A30G, U31C
DNA 1: CAATCTGAATTCCGGTCTCCC
DNA 2: TGGTGGCTACGACGGGATT
B28: UGGGGUU (DNA:RNA)
RNA: B1 RNA with U26G, U27G, C28G, U29G, A30U
DNA 1: CAATCTGAATTCCGGTCTCCC
DNA 2: TGGTGGCTACGACGGGATT
B29: CGGUUGC (DNA:RNA)
RNA: B4 RNA with A25C, C26G, A27G, A28U, C29U, U30G
DNA 1: CAATCTGAATTCCGGTCTCCC
DNA 2: TGGTGGCTACGACGGGATT
B30: UGGGGGU (DNA:RNA)
RNA: B1 RNA with U26G, U27G, C28G, U29G, A30G
DNA 1: CAATCTGAATTCCGGTCTCCC
DNA 2: TGGTGGCTACGACGGGATT
B31: UGGUUGG (DNA:RNA)
RNA: B1 RNA with U26G, U27G, C28U, A30G, U31G
DNA 1: CAATCTGAATTCCGGTCTCCC
DNA 2: TGGTGGCTACGACGGGATT

Biological target: T1, RBFOX1 RRM
Test: EMSA; HiTS-Eq, 1 nM pool, 10 min; buffer printed only for the single-RNA assays: 10 mM Tris pH 7.5, 150 mM NaCl, 3.4 mM EDTA, 0.001% NP-40, 30 C
Settings: tags: His6 N-terminal (pET28a); label: 5' 32P
Outline: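 Purified RbFox RRM, wild type or mutant, was incubated for 10 min in 50 µL with 1 nM of a 5′-radiolabelled RNA pool carrying 7 randomized nucleotides, whose flanks were annealed to DNA oligonucleotides, over a series of increasing protein concentrations. Unbound RNA was resolved on 8% native PAGE, cut out, reverse-transcribed, barcoded by PCR and sequenced on an Illumina HiSeq 2500. Relative association constants were derived from changes in read counts for each RNA species versus the control reaction and normalised to the cognate motif.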

Binder	binding signal
B1	0.00863 KA relative to UGCAUGU
B2	0.0208 KA relative to UGCAUGU
B3	0.00393 KA relative to UGCAUGU
B4	0.00147 KA relative to UGCAUGU
B5	0.00701 KA relative to UGCAUGU
B6	0.00582 KA relative to UGCAUGU
B7	0.0121 KA relative to UGCAUGU
B8	0.0321 KA relative to UGCAUGU
B9	0.0352 KA relative to UGCAUGU
B10	0.019 KA relative to UGCAUGU
B11	0.0153 KA relative to UGCAUGU
B12	0.00619 KA relative to UGCAUGU
B13	0.0109 KA relative to UGCAUGU
B14	0.0192 KA relative to UGCAUGU
B15	0.0558 KA relative to UGCAUGU
B16	0.00877 KA relative to UGCAUGU

Binder	binding signal
B17	0.0379 KA relative to UGCAUGU
B18	0.0262 KA relative to UGCAUGU
B19	0.0278 KA relative to UGCAUGU
B20	0.000652 KA relative to UGCAUGU
B21	0.00527 KA relative to UGCAUGU
B22	0.0184 KA relative to UGCAUGU
B23	0.00978 KA relative to UGCAUGU
B24	0.0184 KA relative to UGCAUGU
B25	0.00764 KA relative to UGCAUGU
B26	0.018 KA relative to UGCAUGU
B27	0.0455 KA relative to UGCAUGU
B28	0.036 KA relative to UGCAUGU
B29	0.0256 KA relative to UGCAUGU
B30	0.0229 KA relative to UGCAUGU
B31	0.0294 KA relative to UGCAUGU

Reference: paper PMC9911399, “Two distinct binding modes provide the RNA-binding protein RbFox with extraordinary sequence specificity”
